# KB-3-1 cytotox – qHTS assay for MDR1-selective chemotherapeutics: Primary screen using the parental adenocarcinoma cell KB-3-1. KB-3-1 viability, CellTiter-Glo ATP luminescence, 72 h. Potency, µM (highest dose often 46.1 µM), actives largely listed as cytotoxic. hit rate 1.4% among 400,000. AID 1347075, 2019; note: % is set by controls: 0 for no effect and ±100 for the full control effect; nearly all actives have a fitted effect of over 60% in size
#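 Here the drug-naive KB-3-1 line serves as comparator for MDR sub-line selectivity; cells received compound titrations, 72 h at 37 °C, then CellTiter-Glo readout.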
# KB-V1 MDR tox – qHTS assay for MDR1-selective chemotherapeutics: Primary screen using the drug-selected MDR subline cells KB-V1. KB-V1 MDR cells viability, CellTiter-Glo, 72 h. Potency, µM (highest dose often 46.1 µM), actives largely listed as cytotoxic. hit rate 3.4% among 400,000; note: % is set by controls: 0 for no effect and ±100 for the full control effect; nearly all actives have a fitted effect of over 60% in size
#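 KB-V1 MDR subline cells in DMEM (phenol-red free, 10% FBS) exposed to compounds in qHTS concentration series for 72 h at 37 degrees C. Viability read by CellTiter-Glo luminescence; concentration-effect curves fitted after normalization and correction.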
# SW480 rerep – A quantitative high throughput screen for small molecules that induce DNA re-replication in SW480 colon adenocarcinoma cells; SW480 DNA re-replication, Hoechst DNA content imaging, 48 h; Potency, µM (series often up to 46.1 µM), for inactives: at the highest dose re-replication activation, hits mostly activators; hit rate 1.8% among 340,000; note: % of control where 0% means no effect; nearly all actives have a fitted effect of over 55% in size
#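 Cells (250 per well) received 23 nL compound or DMSO by pin tool and were kept 48 hr at 37 C, 5% CO2. Nuclei were then stained with Hoechst for 40 min and scanned for DNA content.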
# MCF10A rereplic – A quantitative high throughput screen for small molecules that induce DNA re-replication in MCF 10a normal breast cells; MCF 10A DNA re-replication, Hoechst nuclear intensity, 48 h; Potency, µM (highest dose often 46.1 µM), without a hit: at the highest dose activity, positive = re-replication, actives largely listed as activators; hit rate 2.9% among 350,000; AID 624296, 2012; note: % of control where 0% means no effect; nearly all actives have a fitted effect of over 50% in size
# HT1080NT lethal – qHTS for induction of synthetic lethality in tumor cells producing 2HG: qHTS for the HT-1080-NT fibrosarcoma cell line | HT-1080-NT fibrosarcoma viability, CellTiter-Glo ATP luminescence, 48 h | Potency, µM (series often up to 46.1 µM), for inactives: at the highest dose activity, negative = less viability, actives largely listed as cytotoxic | hit rate 1.6% among 360,000 | AID 686970, 2013;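 note: NT is the 2HG producing partner of a matched IDH1 knockdown line; 0% = DMSO-treated cells and -100% = media-only wells without cells; nearly all actives have a fitted effect of over 55% in size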
#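 Viability of the 2HG-overproducing fibrosarcoma line after 48 hours of compound exposure at 37 degrees C was determined by luminescence with CellTiter-Glo, and concentration-effect curves were then fitted and categorized.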
# HT1080 IDH1KD tx – qHTS for induction of synthetic lethality in tumor cells producing 2HG: qHTS for the HT-1080-IDH1KD cell line; hit rate 2% among 360,000; Potency, µM (highest dose often 46.1 µM), for inactives: top-dose activity, negative = toxicity, actives largely listed as cytotoxic; HT-1080 IDH1 knockdown viability, ATP luminescence, 48 h;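 note: 0% = DMSO wells and -100% = cell-free medium wells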
#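 After a 2 h attachment period, IDH1KD HT-1080 cells took pin-transferred compound for 48 h at 37 °C; ATP-based luminescence after 10 min room-temperature reagent incubation reported viability.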
# The depositor's hits bear a star; i = inactive; ? = inconclusive; · = not tested or not shown; [ ] = another dose, or the depositor's remark. An excerpt weighted towards active compounds, which were near 7.9% of everything screened. Calls come from the whole dose curve; as a rule, active = well fitted curve in the direction sought with a large enough effect; inconclusive = small, poorly fitted or top-dose-only effect, or another doubt; inactive = no such curve, though single readings can be large; an effect the other way counts as inactive or inconclusive. Potency is the fitted concentration of half-maximal effect.
SMILES,KB-3-1 cytotox,KB-V1 MDR tox,SW480 rerep,MCF10A rereplic,HT1080NT lethal,HT1080 IDH1KD tx
Cc1ccc(N2C(=O)c3n[nH]c(C)c3C2c2ccccc2Cl)cc1 (centres undefined),i,?,·,·,·,·
COc1ccc(-c2coc3cc4oc(=O)cc(-c5ccccc5)c4cc23)cc1F,2.91µM*,?,?,6.51µM*,6.51µM*,3.66µM*
CC#CC(=O)N1CCC(n2nccc2NC(=O)CCc2ccccc2)CC1,i,?,·,·,6.4%,-13.2%
CC(=O)c1c(C(C)=O)c(C)n(-c2cccc([N+](=O)[O-])c2)c1C,i,i,-1.6%,4.3%,-6.2%,-4.5%
COc1ccc(NC(=O)Nc2cccc([N+](=O)[O-])c2)cc1Cl,i,14.6µM*,-1.4%,?,-0.9%,-5.1%
CCC(CC)C(=O)Nc1ccc(OCc2cc(=O)n3c4c(sc3n2)CCCC4)cc1,i,i,·,·,·,·
NC(c1csc(NC(=O)Nc2ccccc2)n1)C1CCCCC1 (centres undefined),?,18.4µM*,·,·,?,?
CCC1=NN(C(=O)CCc2ccccc2O)C(O)(C(F)(F)F)C1 (centres undefined),i,i,-0.8%,-5.8%,21.4%,8.2%
CCN1CCN(c2ccc(NC(=O)c3ccc([N+](=O)[O-])o3)cc2Cl)CC1,i,?,1.4%,1.3µM*,?,13µM*
CC1CCCCN1S(=O)(=O)c1ccc(C(=O)Nc2nnc(-c3ccncc3)o2)cc1 (centres undefined),?,?,0.4%,?,?,?
Cc1nc(-c2coc3cc(O)c(C)cc3c2=O)cs1,?,?,-7.8%,2.4%,18.4µM*,23.1µM*
COc1ccc(-c2ccc(-c3noc(-c4ccccc4C)n3)c(OC)n2)cc1,i,i,1.8%,14.6µM*,18.4%,29.8%
CCC(=O)c1ccc2c(c1)N(CCCN1CCN(CCO)CC1)c1ccccc1S2,·,·,?,33.5µM*,·,·
COc1ccccc1N1CCN(CC(=O)Nc2ccc3c(c2)OCCO3)CC1,i,i,15.0%,-17.8%,-3.2%,-0.6%
COc1ccc2ccccc2c1C1NC(=O)c2ccccc2N1 (centres undefined),2.31µM*,5.8µM*,8.2µM*,5.17µM*,5.17µM*,?
CC12CCC(C(=O)Nc3ccc(Br)cn3)(OC1=O)C2(C)C (centres undefined),i,i,?,0.0%,15.4%,26.8%
NC(c1csc(NC(=O)Nc2ccccc2Cl)n1)C1CCCCC1 (centres undefined),i,i,·,·,?,?
Cn1c(=O)oc2cc(S(=O)(=O)NC(Cc3ccccc3)C(=O)Nc3ccc(F)cc3)ccc21 (centres undefined),i,i,·,·,·,·
COc1ccc(CC(=O)Nc2ccc(OC)nc2)cc1,i,i,5.8%,-2.8%,16.7%,16.1%
Cc1cc(O)c(C(c2ccccc2)N2CCN(c3ccccc3)CC2)c(=O)n1Cc1ccco1 (centres undefined),i,i,·,·,·,·
CC1(C)C2([N+](=O)[O-])CN(CCO)CC1([N+](=O)[O-])CN(CCO)C2,i,i,2.5%,-2.9%,-6.0%,1.8%
COc1ccc(-c2nc(C#N)c(N3CCc4ccccc4C3)o2)cc1OC,i,2.06µM*,7.5%,?,?,-10.4%
O=C(O)c1ccccc1C(=O)NNc1ccc(Cl)cc1,i,i,13.9%,4.61µM*,-25.1%,?
C=CCn1c(SCc2c(C)noc2C)nc2sc(C)c(C)c2c1=O,i,i,?,23.1µM*,15.8µM*,11.2µM*
Cc1cc(C(=O)CCl)c(C)n1Cc1ccco1,i,i,?,?,?,?
SMILES,KB-3-1 cytotox,KB-V1 MDR tox,SW480 rerep,MCF10A rereplic,HT1080NT lethal,HT1080 IDH1KD tx
CCOC(=O)c1cn2nc(-c3ccc(OC)cc3)cc2nc1C1CCN(C(=O)OC(C)(C)C)CC1,i,6.51µM*,20.6%,?,9.1%,4.3%
Nc1[nH]c(=S)[nH]c(=O)c1N=O,?,i,·,·,·,·
CCOC(=O)c1cnc(-n2nc(C)cc2C)nc1Nc1ccc(N(C)C)cc1,?,i,-4.2%,0.8%,-7.6%,-19.6%
CCOc1cc(/C=C\[N+](=O)[O-])ccc1OCC(=O)Nc1ccccc1C,i,i,?,2.91µM*,2.91µM*,6.51µM*
COC(=O)CSc1nc2c(c(-c3ccc(O)cc3)c1C#N)CCCC2,i,i,?,18.4µM*,-14.0%,-23.4%
CCOC(=O)c1ccc(NC(=O)Nc2ccc3c4c(cccc24)C(=O)N3CC)cc1,i,i,6.6%,23.1µM*,23.9%,-3.4%
Cc1ccc(CNC(=O)c2ccc(C)c(S(=O)(=O)N3CCCCC3)c2)cc1,i,i,-1.1%,16.9%,5.5%,2.4%
COc1cc(/C=C/C(=O)Nc2cc(C(F)(F)F)ccc2Cl)cc(OC)c1OC,?,?,?,3.6%[9.22 µM],-28.5%,?
CC1CCN(C(=O)CCNS(=O)(=O)c2ccc3c(c2)c(=O)n(C)c(=O)n3C)CC1,i,i,?,1.8%,25.5%,27.0%
O=C(O)CCC(=O)c1ccc(C2CCCCCC2)cc1,i,i,·,·,22.1%,2.4%
COc1ccc(-c2nc(-c3ccc4c(c3)OCO4)[nH]c2-c2ccc(OC)cc2)cc1,i,20.6µM*,?,?,18.4µM*,?
CC(C)OCCCNC(=S)N1CCC(C(=O)c2ccc(F)cc2)CC1,?,?,·,·,3.1%,2.1%
Cc1[nH]n(-c2ccccc2)c(=O)c1/C=N/N(C)c1ccccc1,i,14.6µM*,?,-62.7%,3.0%,-4.1%
Oc1ccc(C[C@H]2CN([C@@H](Cc3cccc(O)c3)CN3CCC[C@@H]3CN3C(=S)NC[C@@H]3Cc3ccccc3)C(=S)N2CC2CCCCC2)cc1,?,i,·,·,18.4µM*,23.1µM*

# Bioassay records from PubChem.
